From PubChem BioAssay (NCI) come the findings set out here.

About 83,000 compounds went through this panel and 20% of them were active in at least one assay; those are over-represented in the sample as a whole.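 Compound tested at a single concentration for 48 hours in 96-well plates; a percent growth value below 10 was scored as active.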 Unmarked numbers belong to inactive results. Activity calls are given as the source filed them.

Test systems include NCI-H23 lung; NCI-H226 lung; NCI-H322M lung; HOP-62 NSCLC; NCI-H460 lung; HOP-92 NSCLC; NCI-H522 lung; A549/ATCC NSCLC; 786-0 renal; COLO 205 colon; DU-145 prostate; K-562 leukemia; MALME-3M melanoma; MDA-MB-231 breast; RXF 393 renal; SF-268 CNS; SF-295 CNS; SF-539 CNS; UACC-257 melanoma; M14 melanoma.
What all share (assay): NCI-60 one-dose screen, 48 h (100 = growth as untreated, 0 = no growth, -100 = all killed)
What all share (conditions): 10 µM unless noted

Turning to `Cc1[nH]c(C(=O)Nc2ccccc2OCc2cccc(C(=O)NCCN)c2)c(Cl)c1Cl`, the growth in the test on NCI-H23 lung is 78%; with NCI-H226 lung it was 87.8%; in the test on NCI-H322M lung it was 81.9%; in the test on HOP-62 NSCLC, 69.2%; in the test on NCI-H460 lung it was 51.8%; in the test on HOP-92 NSCLC it was 84.6%. Further, the growth is 80.9% with NCI-H522 lung; 63.8% in the test with A549/ATCC NSCLC; 33.9% in the test with 786-0 renal; 68.7% in the test on COLO 205 colon; 100% in the test on DU-145 prostate; -47.5% (active) in the test on K-562 leukemia. In addition, the growth in the test on MALME-3M melanoma is 58.4%; in the test on MDA-MB-231 breast, 76.8%; in the test with RXF 393 renal, 65.2%; in the test on SF-268 CNS it was 67.9%; with SF-295 CNS, 87.8%; with SF-539 CNS it was 84.9%. For the same compound, the growth is 104% with UACC-257 melanoma and 87.8% with M14 melanoma.

Take `NC(=S)N/N=C/c1ccc(OC(=O)COc2cc(Cl)c(Cl)cc2Cl)cn1`: the growth in the test on NCI-H23 lung is 28.1%; in the test with NCI-H226 lung, 84.6%; in the test with NCI-H322M lung, 57.2%; in the test with HOP-62 NSCLC, 85.6%; in the test on NCI-H460 lung it was 79.9%; with HOP-92 NSCLC, 48.6%. Besides, the growth in the test with NCI-H522 lung is 23.8%; with A549/ATCC NSCLC, 107%; in the test on 786-0 renal, 19.9%; with COLO 205 colon it was 117%; with DU-145 prostate it was 36.4%; in the test with K-562 leukemia it was 48.6%. The growth is 75.7% in the test on MALME-3M melanoma; 82.6% with MDA-MB-231 breast; 50.1% in the test on RXF 393 renal; 41.2% in the test on SF-268 CNS; 134% in the test on SF-295 CNS; 29.5% with SF-539 CNS. Besides, the growth is 78.9% in the test on UACC-257 melanoma and 41.2% with M14 melanoma.

`CC(=O)CCSc1ccc(OC(C)=O)cc1`: the growth in the test on NCI-H23 lung was 100%; in the test with NCI-H226 lung it was 101%; with NCI-H322M lung, 103%; with HOP-62 NSCLC, 98%; with NCI-H460 lung it was 106%; in the test with HOP-92 NSCLC, 79.8%. Further, the growth was 82.3% with NCI-H522 lung; 88.3% in the test on A549/ATCC NSCLC; 100% with 786-0 renal; 116% with COLO 205 colon; 108% in the test with DU-145 prostate; 96.1% with K-562 leukemia. Also, the growth with MALME-3M melanoma is 115%; with MDA-MB-231 breast it was 91.7%; in the test with RXF 393 renal it was 109%; in the test with SF-268 CNS, 96.4%; in the test on SF-295 CNS, 105%; in the test with SF-539 CNS, 97.3%. For the same compound, the growth with UACC-257 melanoma is 88.1%; with M14 melanoma it was 103%.

Turning to `CN(C)C(C(N)=O)c1ccc(Cl)cc1` (centres undefined), the growth in the test on NCI-H23 lung was 104%; in the test on NCI-H226 lung, 103%; in the test on NCI-H322M lung, 103%; with HOP-62 NSCLC it was 99.6%; with NCI-H460 lung, 109%; in the test on HOP-92 NSCLC, 71.4%. Moreover, the growth is 96.1% in the test with NCI-H522 lung; 96.6% in the test with A549/ATCC NSCLC; 96.1% in the test on 786-0 renal; 110% with COLO 205 colon; 107% with DU-145 prostate; 98.8% with K-562 leukemia. Also, the growth with MALME-3M melanoma was 103%; in the test with MDA-MB-231 breast, 98.3%; in the test with RXF 393 renal, 118%; with SF-268 CNS, 102%; in the test on SF-295 CNS it was 100%; in the test on SF-539 CNS it was 99.5%. In addition, the growth in the test on UACC-257 melanoma was 95.5%; with M14 melanoma, 96.7%.

Regarding `COc1nccnn1`, the growth in the test with NCI-H23 lung was 107%; in the test with NCI-H226 lung it was 96.2%; in the test on NCI-H322M lung, 91%; in the test on HOP-62 NSCLC, 114%; in the test on NCI-H460 lung it was 122%; with HOP-92 NSCLC, 69.5%. The growth is 109% in the test on NCI-H522 lung; 102% in the test on A549/ATCC NSCLC; 104% with 786-0 renal; 112% in the test on COLO 205 colon; 96.2% in the test with DU-145 prostate; 80.7% in the test with K-562 leukemia. Also, the growth was 120% with MALME-3M melanoma; 110% in the test with MDA-MB-231 breast; 114% with SF-268 CNS; 136% with SF-295 CNS; 104% in the test on SF-539 CNS; 109% in the test on UACC-257 melanoma. Moreover, the growth in the test with M14 melanoma is 108%.

With `CCCCCCC/C=C/[C@H]1O[C@]2(O)C(=O)C=C3C[C@@H](O[C@@H]4O[C@H](CO)[C@@H](O)C(O)[C@@H]4O)C[C@@H]3[C@H]2C=C1C` (some centres undefined), the growth with NCI-H23 lung was 43.6%; in the test with NCI-H226 lung, -20.8% (active); in the test on NCI-H322M lung it was 54.3%; with HOP-62 NSCLC it was 1.36% (active); in the test with NCI-H460 lung, 38.3%; with HOP-92 NSCLC, 11.8%. Further, the growth is -57.6% (active) in the test on NCI-H522 lung; 59.8% with A549/ATCC NSCLC; -52.4% (active) in the test on 786-0 renal; 11.8% in the test on COLO 205 colon; 20.6% in the test with DU-145 prostate; -5.09% (active) in the test with K-562 leukemia. Moreover, the growth in the test on MALME-3M melanoma is 1.95% (active); in the test with MDA-MB-231 breast, -8.64% (active); in the test on RXF 393 renal it was -80.3% (active); in the test with SF-268 CNS, 21.8%; in the test on SF-295 CNS, 37.5%; in the test on SF-539 CNS, -43.7% (active). Also, the growth in the test on UACC-257 melanoma was -7.54% (active); in the test with M14 melanoma, -23.6% (active).

As to `Cc1n[nH]c(C)c1-c1c(C)n[nH]c1C`, the growth with NCI-H23 lung was 8.62% (active); with NCI-H226 lung, 56.2%; in the test with NCI-H322M lung, 28.6%; with HOP-62 NSCLC it was 34.5%; with NCI-H460 lung, -35.1% (active); in the test with HOP-92 NSCLC, -3.52% (active). Besides, the growth in the test with NCI-H522 lung is -8.26% (active); in the test with A549/ATCC NSCLC it was 11.9%; with 786-0 renal, 6.23% (active); with COLO 205 colon it was -21.6% (active); in the test on DU-145 prostate, 9.47% (active); in the test with K-562 leukemia it was 5.03% (active). In addition, the growth with MALME-3M melanoma was -38.3% (active); in the test with MDA-MB-231 breast, -14.5% (active); in the test with RXF 393 renal it was -47.8% (active); in the test with SF-268 CNS, 19.1%; with SF-295 CNS, 18.8%; with SF-539 CNS, -54.6% (active). Also, the growth is 39.6% in the test on UACC-257 melanoma and -4.4% (active) in the test on M14 melanoma.
